Experimental data: paper PMC7862700, “An all-to-all approach to the identification of sequence-specific readers for epigenetic DNA modifications on cytosine”

Experiments:
Assay in all cases: DAPPL (digital affinity profiling via proximity ligation, sequencing); 10 mM Tris-HCl pH 7.5, 50 mM NaCl, 1 mM DTT, 4% glycerol, room temperature, 30 min; GST-TFs on glutathione beads, 16-mer random dsDNA library, 0.1% formaldehyde crosslink after washing; high values mean tight binding
FEV = molecular target: T1, FEV (Homo sapiens, UniProt Q99581 1-238); conditions: protein: recombinant; tags: N-terminal GST; dsDNA, one strand shown
T1 sequence: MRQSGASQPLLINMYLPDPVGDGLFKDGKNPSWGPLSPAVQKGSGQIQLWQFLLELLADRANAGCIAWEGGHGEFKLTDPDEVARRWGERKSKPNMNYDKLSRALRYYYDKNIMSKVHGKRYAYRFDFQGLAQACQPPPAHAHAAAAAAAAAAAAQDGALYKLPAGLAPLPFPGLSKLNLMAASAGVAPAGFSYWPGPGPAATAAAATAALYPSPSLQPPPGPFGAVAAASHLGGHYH
How it was run: (§1)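 Each value of binding signal is a hexamer's read frequency for a factor divided by the same hexamer's frequency in the tag-only sample. Barcoded, bead-captured GST fusions of human transcription factors made in yeast were pooled with that sample and incubated with 200 nmole of a random double-stranded 16-mer DNA library in Tris/NaCl/DTT/glycerol buffer at room temperature for 30 min. Washing, 0.1% formaldehyde crosslinking, proximity ligation, PCR and Illumina NextSeq500 sequencing followed.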

ETV5 = ETV5 (Homo sapiens, UniProt P41161 1-510); conditions: protein: recombinant; tags: N-terminal GST; dsDNA, one strand shown
Sequence of ETV5 (P41161 whole entry): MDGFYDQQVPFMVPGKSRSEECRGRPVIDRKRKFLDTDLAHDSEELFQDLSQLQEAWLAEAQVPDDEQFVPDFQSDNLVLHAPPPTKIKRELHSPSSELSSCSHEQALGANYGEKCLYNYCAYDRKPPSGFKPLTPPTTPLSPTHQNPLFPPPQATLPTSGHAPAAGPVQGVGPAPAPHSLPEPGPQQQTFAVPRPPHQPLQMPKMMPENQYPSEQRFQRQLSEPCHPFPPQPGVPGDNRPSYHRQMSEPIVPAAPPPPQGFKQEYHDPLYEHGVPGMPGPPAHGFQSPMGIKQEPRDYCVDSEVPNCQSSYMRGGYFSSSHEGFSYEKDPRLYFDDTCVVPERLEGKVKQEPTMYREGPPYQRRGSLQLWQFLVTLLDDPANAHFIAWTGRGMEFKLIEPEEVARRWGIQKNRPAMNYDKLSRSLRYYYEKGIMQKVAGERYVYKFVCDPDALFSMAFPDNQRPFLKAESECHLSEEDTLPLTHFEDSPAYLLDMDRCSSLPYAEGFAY
How it was run: as §1

HSF1 = HSF1 (Homo sapiens, UniProt Q00613 1-529); conditions: protein: recombinant; tags: N-terminal GST; chain copies: 3; dsDNA, one strand shown
Sequence of HSF1 (Q00613 whole entry): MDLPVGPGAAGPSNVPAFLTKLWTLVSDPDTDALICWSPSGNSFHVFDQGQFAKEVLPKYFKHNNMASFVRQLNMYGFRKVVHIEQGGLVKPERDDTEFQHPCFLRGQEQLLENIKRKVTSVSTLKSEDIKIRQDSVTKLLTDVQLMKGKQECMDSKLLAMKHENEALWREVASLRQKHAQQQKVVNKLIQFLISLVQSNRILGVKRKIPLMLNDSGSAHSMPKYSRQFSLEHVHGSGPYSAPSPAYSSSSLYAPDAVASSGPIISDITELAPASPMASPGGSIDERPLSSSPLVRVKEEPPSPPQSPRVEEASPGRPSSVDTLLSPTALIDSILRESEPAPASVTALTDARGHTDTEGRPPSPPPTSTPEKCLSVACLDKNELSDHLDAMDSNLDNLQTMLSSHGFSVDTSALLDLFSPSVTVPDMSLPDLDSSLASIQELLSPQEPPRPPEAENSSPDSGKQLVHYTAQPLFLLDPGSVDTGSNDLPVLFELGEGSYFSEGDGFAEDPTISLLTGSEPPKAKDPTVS
How it was run: as §1

SPIC = molecular target: T2, SPIC (Homo sapiens, UniProt Q8N5J4 1-248); conditions: protein: recombinant; tags: N-terminal GST; dsDNA, one strand shown
T2 sequence: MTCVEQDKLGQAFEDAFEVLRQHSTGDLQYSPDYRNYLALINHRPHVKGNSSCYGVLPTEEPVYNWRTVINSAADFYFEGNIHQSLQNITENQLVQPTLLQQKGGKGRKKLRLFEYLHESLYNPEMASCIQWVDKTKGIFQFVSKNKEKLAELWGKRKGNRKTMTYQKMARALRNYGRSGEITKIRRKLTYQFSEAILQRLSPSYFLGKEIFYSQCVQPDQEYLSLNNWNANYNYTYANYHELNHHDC
How it was run: as §1

ELF4 = ELF4 (Homo sapiens, UniProt Q99607 1-663); conditions: protein: recombinant; tags: N-terminal GST; dsDNA, one strand shown
Sequence of ELF4 (Q99607 whole entry): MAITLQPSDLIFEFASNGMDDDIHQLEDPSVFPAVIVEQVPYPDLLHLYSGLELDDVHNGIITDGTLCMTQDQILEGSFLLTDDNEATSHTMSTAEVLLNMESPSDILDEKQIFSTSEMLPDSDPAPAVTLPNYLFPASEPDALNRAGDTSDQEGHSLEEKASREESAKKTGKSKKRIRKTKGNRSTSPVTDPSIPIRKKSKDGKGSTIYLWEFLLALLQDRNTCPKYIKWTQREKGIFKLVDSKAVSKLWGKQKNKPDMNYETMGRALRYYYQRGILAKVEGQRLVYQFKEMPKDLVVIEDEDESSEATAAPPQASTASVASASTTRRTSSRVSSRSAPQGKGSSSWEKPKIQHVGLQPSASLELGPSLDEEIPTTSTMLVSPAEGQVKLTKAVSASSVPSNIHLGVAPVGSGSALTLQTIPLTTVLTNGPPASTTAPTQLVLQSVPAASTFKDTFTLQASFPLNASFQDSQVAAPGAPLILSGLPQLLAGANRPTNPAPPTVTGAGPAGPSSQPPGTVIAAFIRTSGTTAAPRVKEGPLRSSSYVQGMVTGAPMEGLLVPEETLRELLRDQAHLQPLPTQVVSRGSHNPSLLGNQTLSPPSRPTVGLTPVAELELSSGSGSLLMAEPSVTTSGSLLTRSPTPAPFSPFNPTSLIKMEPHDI
How it was run: as §1

ELK4 = molecular target: T3, ELK4 (Homo sapiens, UniProt P28324-2 1-405); conditions: protein: recombinant; tags: N-terminal GST; dsDNA, one strand shown
T3 sequence: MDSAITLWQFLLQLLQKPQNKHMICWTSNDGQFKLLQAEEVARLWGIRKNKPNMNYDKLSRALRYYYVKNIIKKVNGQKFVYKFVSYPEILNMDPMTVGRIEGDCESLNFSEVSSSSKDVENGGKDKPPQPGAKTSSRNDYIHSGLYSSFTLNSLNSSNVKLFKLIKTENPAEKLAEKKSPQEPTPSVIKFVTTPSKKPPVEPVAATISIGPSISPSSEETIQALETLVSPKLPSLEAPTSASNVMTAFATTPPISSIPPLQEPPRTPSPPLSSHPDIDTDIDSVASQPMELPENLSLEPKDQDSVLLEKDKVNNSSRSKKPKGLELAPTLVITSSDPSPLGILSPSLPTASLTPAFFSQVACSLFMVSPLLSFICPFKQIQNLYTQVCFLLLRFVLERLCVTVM
How it was run: as §1

ETV2 = molecular target: T4, ETV2 (Homo sapiens, UniProt O00321 1-342); conditions: protein: recombinant; tags: N-terminal GST; dsDNA, one strand shown
T4 sequence: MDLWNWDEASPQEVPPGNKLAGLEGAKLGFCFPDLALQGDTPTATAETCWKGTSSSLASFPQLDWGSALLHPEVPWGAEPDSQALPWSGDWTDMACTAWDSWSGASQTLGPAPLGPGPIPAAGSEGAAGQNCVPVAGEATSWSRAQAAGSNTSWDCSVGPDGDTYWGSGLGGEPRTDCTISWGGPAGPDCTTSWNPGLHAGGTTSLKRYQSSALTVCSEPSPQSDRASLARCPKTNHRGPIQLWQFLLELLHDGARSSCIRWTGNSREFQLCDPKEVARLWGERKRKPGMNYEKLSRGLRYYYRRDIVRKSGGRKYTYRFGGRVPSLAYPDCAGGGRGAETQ
How it was run: as §1

ELF3 = molecular target: T5, ELF3 (Homo sapiens, UniProt P78545 1-371); conditions: protein: recombinant; tags: N-terminal GST; dsDNA, one strand shown
T5 sequence: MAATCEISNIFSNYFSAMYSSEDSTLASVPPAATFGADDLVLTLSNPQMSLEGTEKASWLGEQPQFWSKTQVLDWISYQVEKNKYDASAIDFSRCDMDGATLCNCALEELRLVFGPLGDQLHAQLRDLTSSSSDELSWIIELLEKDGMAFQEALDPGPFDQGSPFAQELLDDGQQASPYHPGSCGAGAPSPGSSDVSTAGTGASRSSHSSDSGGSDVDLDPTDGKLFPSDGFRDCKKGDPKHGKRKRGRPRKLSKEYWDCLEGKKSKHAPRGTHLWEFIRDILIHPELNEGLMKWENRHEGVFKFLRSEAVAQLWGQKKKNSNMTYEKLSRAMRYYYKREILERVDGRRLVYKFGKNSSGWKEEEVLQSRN
How it was run: as §1

CRX = CRX (Homo sapiens, UniProt O43186 1-299); conditions: protein: recombinant; tags: N-terminal GST; dsDNA, one strand shown
Sequence of CRX (O43186 whole entry): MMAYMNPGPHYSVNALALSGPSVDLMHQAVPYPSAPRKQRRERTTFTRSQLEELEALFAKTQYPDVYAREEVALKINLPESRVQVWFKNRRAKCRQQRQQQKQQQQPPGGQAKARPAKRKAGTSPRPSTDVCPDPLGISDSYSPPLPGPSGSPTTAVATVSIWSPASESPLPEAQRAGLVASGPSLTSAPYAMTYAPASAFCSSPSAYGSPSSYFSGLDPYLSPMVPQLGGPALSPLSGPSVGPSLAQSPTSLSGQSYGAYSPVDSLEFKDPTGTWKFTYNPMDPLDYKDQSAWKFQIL
How it was run: as §1

ETV1 = ETV1 (Homo sapiens, UniProt P50549 1-477); conditions: protein: recombinant; tags: N-terminal GST; dsDNA, one strand shown
Sequence of ETV1 (P50549 whole entry): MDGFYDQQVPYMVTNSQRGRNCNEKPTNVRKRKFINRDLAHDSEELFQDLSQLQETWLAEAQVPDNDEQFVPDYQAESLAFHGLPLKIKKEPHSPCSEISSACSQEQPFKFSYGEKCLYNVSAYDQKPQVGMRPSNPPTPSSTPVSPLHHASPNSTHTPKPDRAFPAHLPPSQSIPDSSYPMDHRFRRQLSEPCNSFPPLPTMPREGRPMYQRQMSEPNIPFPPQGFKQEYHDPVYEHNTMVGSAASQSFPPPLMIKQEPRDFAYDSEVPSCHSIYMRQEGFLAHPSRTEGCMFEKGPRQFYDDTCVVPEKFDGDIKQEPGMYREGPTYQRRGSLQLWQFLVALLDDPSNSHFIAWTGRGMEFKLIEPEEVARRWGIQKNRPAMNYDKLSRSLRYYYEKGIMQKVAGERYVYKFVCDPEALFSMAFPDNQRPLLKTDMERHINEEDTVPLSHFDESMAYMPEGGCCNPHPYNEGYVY
How it was run: as §1

ERF = molecular target: T6, ERF (Homo sapiens, UniProt P50548 1-548); conditions: protein: recombinant; tags: N-terminal GST; dsDNA, one strand shown
T6 sequence: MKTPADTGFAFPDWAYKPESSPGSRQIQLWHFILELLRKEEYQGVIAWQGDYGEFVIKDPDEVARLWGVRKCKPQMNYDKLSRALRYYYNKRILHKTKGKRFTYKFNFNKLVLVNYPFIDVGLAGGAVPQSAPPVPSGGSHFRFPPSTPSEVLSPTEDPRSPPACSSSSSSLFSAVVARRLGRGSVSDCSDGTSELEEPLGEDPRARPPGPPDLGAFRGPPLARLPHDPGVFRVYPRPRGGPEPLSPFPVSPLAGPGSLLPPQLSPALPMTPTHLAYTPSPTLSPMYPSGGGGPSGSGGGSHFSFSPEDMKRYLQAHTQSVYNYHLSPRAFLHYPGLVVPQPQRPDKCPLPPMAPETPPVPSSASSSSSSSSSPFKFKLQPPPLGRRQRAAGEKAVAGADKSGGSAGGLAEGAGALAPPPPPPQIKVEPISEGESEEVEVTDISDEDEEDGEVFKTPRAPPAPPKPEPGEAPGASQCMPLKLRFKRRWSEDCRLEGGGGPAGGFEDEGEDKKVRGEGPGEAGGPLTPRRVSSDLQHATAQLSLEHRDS
How it was run: as §1

ETV3L = molecular target: T7, ETV3L (Homo sapiens, UniProt Q6ZN32 1-361); conditions: protein: recombinant; tags: N-terminal GST; dsDNA, one strand shown
T7 sequence: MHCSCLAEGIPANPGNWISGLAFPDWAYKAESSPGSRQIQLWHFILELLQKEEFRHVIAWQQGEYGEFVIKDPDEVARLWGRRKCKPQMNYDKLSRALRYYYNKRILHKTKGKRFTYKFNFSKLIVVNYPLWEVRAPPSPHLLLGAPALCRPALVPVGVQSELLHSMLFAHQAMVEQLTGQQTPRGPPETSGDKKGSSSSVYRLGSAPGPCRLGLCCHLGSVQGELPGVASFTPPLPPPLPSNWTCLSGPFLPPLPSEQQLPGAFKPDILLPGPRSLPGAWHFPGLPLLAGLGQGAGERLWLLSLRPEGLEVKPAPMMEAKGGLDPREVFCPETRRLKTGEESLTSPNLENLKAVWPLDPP
How it was run: as §1

ETS2 = molecular target: T8, ETS2 (Homo sapiens, UniProt P15036 1-469); conditions: protein: recombinant; tags: N-terminal GST; dsDNA, one strand shown
T8 sequence: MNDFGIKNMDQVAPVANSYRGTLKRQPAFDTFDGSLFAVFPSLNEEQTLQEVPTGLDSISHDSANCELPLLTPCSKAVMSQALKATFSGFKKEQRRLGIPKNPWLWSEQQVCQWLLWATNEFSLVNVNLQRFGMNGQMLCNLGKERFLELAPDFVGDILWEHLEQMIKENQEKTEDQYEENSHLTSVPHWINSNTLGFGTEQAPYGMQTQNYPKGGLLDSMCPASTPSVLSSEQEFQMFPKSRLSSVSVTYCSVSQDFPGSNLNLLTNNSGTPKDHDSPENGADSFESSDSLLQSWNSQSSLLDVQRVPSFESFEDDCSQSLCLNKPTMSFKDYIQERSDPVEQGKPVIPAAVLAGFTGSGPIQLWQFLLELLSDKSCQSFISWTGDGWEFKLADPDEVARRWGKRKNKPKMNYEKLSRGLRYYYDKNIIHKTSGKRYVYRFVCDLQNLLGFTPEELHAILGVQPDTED
How it was run: as §1

SPDEF = molecular target: T9, SPDEF (Homo sapiens, UniProt O95238 1-335); conditions: protein: recombinant; tags: N-terminal GST; dsDNA, one strand shown
T9 sequence: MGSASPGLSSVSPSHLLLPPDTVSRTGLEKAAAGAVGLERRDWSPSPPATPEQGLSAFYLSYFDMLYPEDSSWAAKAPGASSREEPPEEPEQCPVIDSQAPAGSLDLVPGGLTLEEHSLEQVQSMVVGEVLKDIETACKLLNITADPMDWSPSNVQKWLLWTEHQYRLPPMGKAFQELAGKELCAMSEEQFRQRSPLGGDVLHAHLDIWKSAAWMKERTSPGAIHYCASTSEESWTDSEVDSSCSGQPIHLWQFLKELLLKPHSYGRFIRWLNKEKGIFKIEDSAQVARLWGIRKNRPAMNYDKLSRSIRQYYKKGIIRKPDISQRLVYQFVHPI
How it was run: as §1

ETV7 = molecular target: T10, ETV7 (Homo sapiens, UniProt Q9Y603 1-341); conditions: protein: recombinant; tags: N-terminal GST; dsDNA, one strand shown
T10 sequence: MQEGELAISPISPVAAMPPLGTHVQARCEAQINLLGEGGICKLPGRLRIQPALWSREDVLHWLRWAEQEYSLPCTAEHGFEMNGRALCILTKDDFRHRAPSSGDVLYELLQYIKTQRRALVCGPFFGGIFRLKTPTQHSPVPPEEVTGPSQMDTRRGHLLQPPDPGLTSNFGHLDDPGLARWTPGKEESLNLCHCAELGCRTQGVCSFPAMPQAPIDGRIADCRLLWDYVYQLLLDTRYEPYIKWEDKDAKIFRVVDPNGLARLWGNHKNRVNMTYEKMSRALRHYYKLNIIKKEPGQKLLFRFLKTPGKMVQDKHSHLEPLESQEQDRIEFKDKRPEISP
How it was run: as §1

ELF5 = molecular target: T11, ELF5 (Homo sapiens, UniProt Q9UKW6-2 1-255); conditions: protein: recombinant; tags: N-terminal GST; dsDNA, one strand shown
T11 sequence: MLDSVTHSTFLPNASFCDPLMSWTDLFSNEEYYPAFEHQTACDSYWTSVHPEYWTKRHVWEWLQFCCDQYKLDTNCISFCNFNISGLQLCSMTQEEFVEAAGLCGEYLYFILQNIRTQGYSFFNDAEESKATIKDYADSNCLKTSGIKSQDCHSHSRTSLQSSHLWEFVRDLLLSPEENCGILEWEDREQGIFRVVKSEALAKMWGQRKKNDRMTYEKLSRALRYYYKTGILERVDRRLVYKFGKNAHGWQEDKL
How it was run: as §1

ETV3 = molecular target: T12, ETV3 (Homo sapiens, UniProt P41162-2 1-143); conditions: protein: recombinant; tags: N-terminal GST; dsDNA, one strand shown
T12 sequence: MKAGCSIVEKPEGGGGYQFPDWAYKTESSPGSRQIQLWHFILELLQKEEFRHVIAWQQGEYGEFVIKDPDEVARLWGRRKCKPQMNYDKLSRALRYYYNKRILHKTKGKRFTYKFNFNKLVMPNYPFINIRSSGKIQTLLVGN
How it was run: as §1

ETV6 = ETV6 (Homo sapiens, UniProt P41212 1-452); conditions: protein: recombinant; tags: N-terminal GST; dsDNA, one strand shown
Sequence of ETV6 (P41212 whole entry): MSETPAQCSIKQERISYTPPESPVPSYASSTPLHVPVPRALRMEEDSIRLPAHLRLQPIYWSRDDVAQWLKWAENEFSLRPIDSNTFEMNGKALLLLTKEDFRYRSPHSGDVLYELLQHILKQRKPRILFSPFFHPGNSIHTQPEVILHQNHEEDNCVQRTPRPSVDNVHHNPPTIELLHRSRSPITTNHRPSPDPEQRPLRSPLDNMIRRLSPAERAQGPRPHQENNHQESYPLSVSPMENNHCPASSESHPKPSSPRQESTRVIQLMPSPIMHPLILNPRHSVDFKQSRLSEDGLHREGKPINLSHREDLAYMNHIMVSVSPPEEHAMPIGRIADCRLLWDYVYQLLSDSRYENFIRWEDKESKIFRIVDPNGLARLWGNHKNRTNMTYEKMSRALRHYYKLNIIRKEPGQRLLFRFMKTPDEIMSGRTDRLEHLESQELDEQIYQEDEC
How it was run: as §1

GCCTTT was tested, and the binding signal (FEV) was 1.41 fold enrichment (6-mer frequency, TF over GST control), the binding signal (ETV5) was 1.25 fold enrichment (6-mer frequency, TF over GST control) and the binding signal (HSF1) was 1.24 fold enrichment (6-mer frequency, TF over GST control). For the same sequence, the binding signal (SPIC) was 1.56 fold enrichment (6-mer frequency, TF over GST control), the binding signal (ELF4) was 1.36 fold enrichment (6-mer frequency, TF over GST control) and the binding signal (ELK4) was 1.32 fold enrichment (6-mer frequency, TF over GST control). For the same sequence, the binding signal (ETV2) was 1.53 fold enrichment (6-mer frequency, TF over GST control), the binding signal (ELF3) was 1.38 fold enrichment (6-mer frequency, TF over GST control) and the binding signal (CRX) was 1.3 fold enrichment (6-mer frequency, TF over GST control). For the same sequence, the binding signal (ETV1) was 1.34 fold enrichment (6-mer frequency, TF over GST control), the binding signal (ERF) was 1.29 fold enrichment (6-mer frequency, TF over GST control) and the binding signal (ETV3L) was 1.27 fold enrichment (6-mer frequency, TF over GST control). The binding signal (ETS2) was 1.14 fold enrichment (6-mer frequency, TF over GST control), the binding signal (SPDEF) was 1.15 fold enrichment (6-mer frequency, TF over GST control) and the binding signal (ETV7) was 1.18 fold enrichment (6-mer frequency, TF over GST control). The binding signal (ELF5) was 1.3 fold enrichment (6-mer frequency, TF over GST control), the binding signal (ETV3) was 1.33 fold enrichment (6-mer frequency, TF over GST control) and the binding signal (ETV6) was 1.38 fold enrichment (6-mer frequency, TF over GST control).
